Calls of active or inactive are those of the source. The call rests on the fitted dose curve.

The assay is described as follows: Platelet Aggregation Secondary Assay for Inhibitors of Platelet Integrin alphallb-beta3. To be noted: platelet-rich plasma, ADP-induced aggregation, absorbance 563 nm. From the text:
NIH Molecular Libraries Probe Production Network [MLPCN] NIH Chemical Genomics Center [NCGC] MLPCN Grant: 1 R03 MH083257-01 Assay Provider: Barry Coller, Rockefeller University NCGC Assay Overview: The alphaIIbbeta3 receptor plays a vital role in hemostasis and thrombosis, where receptor deficiency causes the hemorrhagic disorder, Glanzmann thrombasthenia, and uncontrolled receptor activation causes thrombosis and blood vessel occlusion. Small molecule inhibitors of alphaIIbbeta3, tirofiban and eptifibatide, have undesirable side effects thought to arise from conformational changes in alphaIIbbeta3. These changes transiently activate the receptor to cause spontaneous platelet aggregation and thrombus formation. […] This secondary assay measures platelet aggregation (Blue et al., 2008). Platelets are induced to aggregate and aggregation is tracked by the change in absorbance over time. Inhibitors of alphaIIbbeta3 block platelet aggregation and decrease the rate of change in absorbance.
NCGC Assay Protocol Summary: Untreated 96-well polystyrene plates (Nunc, Rochester, NY) were blocked for at least 1 hour with HBMT (138 mM NaCl, 12 mM NaHCO3, 10 mM HEPES, 2.7 mM KCl, 0.4 mM NaH2PO4, 0.1% glucose, 0.35% BSA, pH 7.4). Compounds (33 uL in HBMT) and citrated platelet-rich plasma (67 uL) were added to the wells. After plates equilibrated at 37 C in the plate reader (SpectraMax; Molecular Devices, Sunnyvale, CA) for 10 minutes, aggregation was initiated by adding ADP (5 uM final concentration; Chrono-Log Corp, Havertown, PA). Absorbance (Abs) was measured at 563 nm every 10 seconds with 3 seconds of shaking between determinations for 8 minutes. Reference Blue R, Murcia M, Karan C, Jirouskova M, and Coller BS. Application of high-throughput screening to identify a novel alphaIIb-specific small- molecule inhibitor of alphaIIbbeta3-mediated platelet interaction with fibrinogen. Blood. 2008, 111(3):1248-56
As for `NC(=O)c1ccc(-c2cccc(-c3nn4c(=O)cc(N5CCNCC5)nc4s3)c2)cc1`, the Potency was 1.6 µM (active).
As for `O=C(O)c1cc(-c2cccc(-c3nn4c(=O)cc(N5CCNCC5)nc4s3)c2)cs1`, the compound was classed as inactive.
`Nc1ccc(-c2cccc(-c3nn4c(=O)cc(N5CCNCC5)nc4s3)c2)cc1`: the Potency was 1.9 µM (active).
The same measure, in the same setting: to `O=C(O)CNc1cccc(-c2nn3c(=O)cc(N4CCNCC4)nc3s2)c1` belongs 12.7 µM (active); to `C[C@H](N)C(=O)Nc1cccc(-c2nn3c(=O)cc(N4CCNCC4)nc3s2)c1`, 0.916 µM (active).
For the compound `Cc1noc(C)c1-c1cccc(-c2nn3c(=O)cc(N4CCNCC4)nc3s2)c1`, the outcome was inactive.
Take `O=C(Nc1cccc(-c2nn3c(=O)cc(N4CCNCC4)nc3s2)c1)c1ccon1`: the compound was classed as inactive.
On to `O=C(O)c1ccc(-c2nn3c(=O)cc(N4CCNCC4)nc3s2)cc1`, for which the Potency is 5.4 µM (active).
Regarding `NCCC(=O)Nc1cccc(-c2nn3c(=O)cc(N4CCNCC4)nc3s2)c1`, the Potency is 1.6 µM (active).
On the same count and under the same terms, under `O=c1cc(N2CCNCC2)nc2sc(-c3cccc(-c4ccncc4)c3)nn12` stands 8 µM (active).
For `Nc1ncc(-c2cccc(-c3nn4c(=O)cc(N5CCNCC5)nc4s3)c2)cn1`, the Potency is 10.1 µM (active).
For `O=c1cc(N2CCNCC2)nc2sc(-c3cccc(-c4ccnc(F)c4)c3)nn12`, the Potency is 8.4 µM (active).
As to `NCC(=O)Nc1cccc(-c2nn3c(=O)cc(N4CCNCC4)nc3s2)c1`, the Potency was 0.163 µM (active).
Consider `O=C(O)c1ccc(-c2cccc(-c3nn4c(=O)cc(N5CCNCC5)nc4s3)c2)cc1`, for which the Potency was 11.4 µM (active).
Regarding `O=C(Nc1cccc(-c2nn3c(=O)cc(N4CCNCC4)nc3s2)c1)C1CCNCC1`, the Potency is 8.6 µM (active).
`CCc1nn2c(=O)cc(-c3ccncc3)nc2s1`: the compound was called inactive.
`O=C(O)c1cccc(-c2cccc(-c3nn4c(=O)cc(N5CCNCC5)nc4s3)c2)c1`: the call was inactive.
Turning to `C[C@@H](N)C(=O)Nc1cccc(-c2nn3c(=O)cc(N4CCNCC4)nc3s2)c1`, the Potency was 5.9 µM (active).
`CCc1nn2c(=O)cc(N3C(C)CNCC3C)nc2s1` (stereo unspecified): the result was inactive.
`O=C(Nc1cccc(-c2nn3c(=O)cc(N4CCNCC4)nc3s2)c1)c1ccncc1`: the Potency was 1.5 µM (active).
`O=c1cc(N2CCNCC2)nc2sc(Cc3ccccc3)nn12`: the Potency is 13.9 µM (active).
Same read-out and setting: to `O=c1cc(N2CCNCC2)nc2sc(-c3ccncc3)nn12` belongs 3.1 µM (active).
Regarding `CNCC(=O)Nc1cccc(-c2nn3c(=O)cc(N4CCNCC4)nc3s2)c1`, the result was inactive.
`CC(C)(C)c1nn2c(=O)cc(N3CCNCC3)nc2s1`: the outcome was inactive.
Take `CCc1nn2c(=O)cc(NC3CNC3)nc2s1`: the compound was classed as inactive.
`COCc1nn2c(=O)cc(N3CCNCC3)nc2s1`: the compound was classed as inactive.
